Measured values: PubChem BioAssay AID1159580 (chemical genetic matrix, 2015)
Where “and” joins values, the source holds several entries; their conditions need not be identical. Equal values may be shown once. About 2,000 (36%) of roughly 5,500 compounds were called active. About 18% were inconclusive and are not listed. Cut-off read from the data, not from the text of the source: active = normalized growth mostly below about 0.91 (no sharp cut-off); inconclusive = no clear call, values can overlap the other calls; inactive = mostly above about 0.92. The list shows a part of the results.

Experiment: chemical genetic growth profiling, strain panel (AID 1159580);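 note: tested at 20 µM; growth read once vehicle control cultures reached saturation at 30 °C; 1 = growth at the plate median or of vehicle wells; lower values mean less growth of the strain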
Conditions: S. cerevisiae deletion strains, growth OD
[1] = locus YGR078C, strain PAC10, active compounds read low
[2] = locus YMR307W, strain GAS1, active compounds read low
[3] = locus YNL153C, strain GIM3, active compounds read low
[4] = locus YPL241C, strain CIN2, active compounds read low

Measured: normalized growth

CC[C@]12CCCN3CCc4c(n(c5ccccc45)[C@](O)(C(=O)OC)C1)[C@@H]32
inactive: locus YAL013W, strain DEP1, active compounds read low 0.984 | locus YAL021C, strain ccr4, active compounds read low 0.986 | locus YAL026C, strain drs2, active compounds read low 0.983 | locus YAL030W, strain snc1, active compounds read low 0.984 | locus YBL061C, strain skt5, active compounds read low 0.979 | locus YBR009C, strain hhf1, active compounds read low 0.999 | locus YBR021W, strain FUR4, active compounds read low 0.998 | locus YBR023C, strain chs3, active compounds read low 0.991 | locus YBR171W, strain sec66, active compounds read low 0.983 | locus YBR229C, strain ROT2, active compounds read low 0.951 | locus YBR231C, strain swc5, active compounds read low 0.994 | locus YBR279W, strain paf1, active compounds read low 0.98 | locus YCL011C, strain gbp2, active compounds read low 0.985 | locus YCL016C, strain dcc1, active compounds read low 0.966 | locus YCL029C, strain bik1, active compounds read low 0.978 | locus YCL061C, strain MRC1, active compounds read low 0.986 | locus YCL069W, strain vba3, active compounds read low 0.987 | locus YCR088W, strain abp1, active compounds read low 0.981 | locus YDL005C, strain med2, active compounds read low 0.96 | locus YDL035C, strain GPR1, active compounds read low 0.966 | locus YDL040C, strain nat1, active compounds read low 0.989 | locus YDL074C, strain BRE1, active compounds read low 0.991 | locus YDL101C, strain DUN1, active compounds read low 0.977 | locus YDL185W, strain tfp1, active compounds read low 0.964 | locus YDL192W, strain arf1, active compounds read low 0.979 | locus YDR001C, strain nth1, active compounds read low 0.98 | locus YDR069C, strain doa4, active compounds read low 0.991 | locus YDR101C, strain arx1, active compounds read low 0.964 | locus YDR137W, strain rgp1, active compounds read low 0.954 | locus YDR159W, strain sac3, active compounds read low 1.01 | locus YDR162C, strain NBP2, active compounds read low 0.97 | locus YDR195W, strain ref2 0.952 | locus YDR297W, strain sur2, active compounds read low 0.99 | locus YDR318W, strain mcm21, active compounds read low 1 | locus YDR334W, strain swr1, active compounds read low 0.975 | locus YDR335W, strain msn5, active compounds read low 0.979 | locus YDR388W, active compounds read low 0.978 | locus YDR392W, strain spt3, active compounds read low 0.946 | locus YDR502C, strain sam2, active compounds read low 0.978 | locus YEL003W, strain gim4, active compounds read low 0.984 | locus YEL037C, strain rad23, active compounds read low 0.979 | locus YEL061C, strain CIN8 (second series), active compounds read low 0.986 | locus YEL061C, strain CIN8, active compounds read low 0.982 | locus YER015W, strain faa2, active compounds read low 0.985 | locus YER016W, strain bim1, active compounds read low 0.969 | locus YER110C, active compounds read low 0.979 | locus YER111C, strain swi4, active compounds read low 0.978 | locus YER155C, strain BEM2 (second series), active compounds read low 0.958 | locus YER155C, strain BEM2, active compounds read low 0.995 | locus YER167W, strain BCK2, active compounds read low 0.996 | locus YFR010W, strain ubp6, active compounds read low 0.998 | locus YGL078C, strain dbp3, active compounds read low 0.997 | locus YGL086W, strain mad1, active compounds read low 0.977 | locus YGL167C, strain pmr1, active compounds read low 0.979 | locus YGL173C, strain kem1, active compounds read low 0.984 | locus YGL227W, strain vid30, active compounds read low 0.981 | locus YGL240W, strain doc1, active compounds read low 1.02 | locus YGL248W, strain PDE1, active compounds read low 0.993 | locus YGL253W, strain hxk2, active compounds read low 0.981 | [1] 0.982 | locus YGR135W, strain pre9, active compounds read low 1.04 | locus YGR252W, strain gcn5, active compounds read low 1.07 | locus YHR013C, strain ard1, active compounds read low 0.953 | locus YHR027C, strain rpn1, active compounds read low 0.991 | locus YHR030C, strain SLT2, active compounds read low 0.992 and 0.98 | locus YHR079C, strain IRE1 (second series), active compounds read low 0.961 | locus YHR079C, strain IRE1, active compounds read low 0.964 | locus YHR094C, strain hxt1, active compounds read low 0.981 | locus YHR129C, strain ARP1, active compounds read low 0.988 | locus YHR142W, strain chs7, active compounds read low 0.964 | locus YHR200W, strain rpn10, active compounds read low 0.971 | locus YIL066C, strain RNR3, active compounds read low 0.977 | locus YIL073C, strain SPO22, active compounds read low 0.965 | locus YIL125W, strain kgd1, active compounds read low 0.988 | locus YIR030C, strain dcg1, active compounds read low 0.99 | locus YJL092W, strain hpr5, active compounds read low 0.993 | locus YJL095W, strain BCK1 (second series), active compounds read low 0.973 | locus YJL095W, strain BCK1, active compounds read low 1.01 and 0.994 | locus YJL115W, strain asf1, active compounds read low 1 | locus YJL129C, strain trk1, active compounds read low 0.974 | locus YJL134W, strain LCB3, active compounds read low 0.99 | locus YJL154C, strain vps35, active compounds read low 0.968 | locus YJL164C, strain tpk1, active compounds read low 0.997 | locus YJL166W, strain qcr8, active compounds read low 1.01 | locus YJL168C, strain set2, active compounds read low 0.984 | locus YJL187C, strain SWE1 (second series), active compounds read low 0.979 | locus YJL187C, strain SWE1, active compounds read low 0.985 | locus YJR043C, strain POL32, active compounds read low 0.977 | locus YJR066W, strain TOR1, active compounds read low 0.925 | locus YKL009W, strain mrt4, active compounds read low 0.985 | locus YKL068W, active compounds read low 0.987 | locus YKL085W, strain MDH1 (second series), active compounds read low 0.997 | locus YKL085W, strain MDH1, active compounds read low 0.997 | locus YKL160W, strain elf1, active compounds read low 0.962 | locus YKR001C, strain vps1, active compounds read low 0.977 | locus YKR026C, strain gcn3, active compounds read low 0.988 | locus YKR091W, strain srl3, active compounds read low 0.982 | locus YLL001W, strain dnm1, active compounds read low 0.986 | locus YLL026W, active compounds read low 1 | locus YLL041C, strain sdh2, active compounds read low 0.987 | locus YLR027C, strain aat2, active compounds read low 0.989 | locus YLR039C, strain RIC1, active compounds read low 1.03 | locus YLR058C, strain SHM2, active compounds read low 0.976 | locus YLR102C, strain apc9, active compounds read low 0.982 | locus YLR113W, strain HOG1, active compounds read low 0.976 | locus YLR221C, strain rsa3, active compounds read low 1 | locus YLR258W, strain gsy2, active compounds read low 0.964 | locus YLR262C, strain YPT6 (second series), active compounds read low 0.977 | locus YLR262C, strain YPT6, active compounds read low 0.912 | locus YLR268W, strain sec22, active compounds read low 0.963 | locus YLR320W, strain mms22, active compounds read low 0.995 | locus YLR330W, strain CHS5, active compounds read low 0.988 | locus YLR342W, strain FKS1 (second series), active compounds read low 0.997 | locus YLR342W, strain FKS1, active compounds read low 0.989 | locus YLR357W, strain rsc2, active compounds read low 0.953 | locus YLR370C, strain arc18, active compounds read low 0.975 | locus YLR371W, strain rom2, active compounds read low 0.987 | locus YLR384C, strain iki3, active compounds read low 0.977 | locus YLR418C, strain cdc73, active compounds read low 0.989 | locus YML016C, strain PPZ1, active compounds read low 0.991 | locus YML032C, strain rad52, active compounds read low 0.967 | locus YML120C, strain ndi1, active compounds read low 0.99 | locus YML124C, strain tub3, active compounds read low 0.989 | locus YMR058W, strain fet3, active compounds read low 0.983 | locus YMR078C, strain ctf18, active compounds read low 0.977 | locus YMR125W, strain sto1, active compounds read low 0.98 | locus YMR129W, active compounds read low 0.985 | locus YMR205C, strain PFK2, active compounds read low 0.97 | locus YMR223W, strain ubp8, active compounds read low 1.03 | locus YMR231W, strain pep5, active compounds read low 0.982 | [2] 0.967 | locus YNL067W, strain RPL9B, active compounds read low 0.987 | locus YNL071W, strain lat1, active compounds read low 0.981 | locus YNL128W, strain TEP1, active compounds read low 0.974 | [3] 0.994 | locus YNL183C, strain NPR1, active compounds read low 0.915 | locus YNL209W, strain ssb2, active compounds read low 0.988 | locus YNL233W, strain BNI4, active compounds read low 0.99 | locus YNL248C, strain rpa49, active compounds read low 0.99 | locus YNL250W, strain rad50, active compounds read low 0.984 | locus YNL271C, strain bni1, active compounds read low 0.986 | locus YNL298W, strain CLA4, active compounds read low 0.987 | locus YNL307C, strain MCK1, active compounds read low 0.981 | locus YNL322C, strain KRE1 (second series), active compounds read low 0.969 | locus YNR049C, strain mso1, active compounds read low 0.978 | locus YNR052C, strain pop2, active compounds read low 0.993 | locus YOL012C, strain htz1 0.992 | locus YOL147C, strain pex11, active compounds read low 0.989 | locus YOR001W, strain rrp6, active compounds read low 1.02 | locus YOR061W, strain CKA2, active compounds read low 0.976 | locus YOR069W, strain VPS5, active compounds read low 0.992 | locus YOR070C, strain gyp1, active compounds read low 0.995 | locus YOR080W, strain dia2, active compounds read low 0.972 | locus YOR083W, strain WHI5, active compounds read low 0.98 | locus YOR106W, strain vam3, active compounds read low 0.984 | locus YOR136W, strain idh2, active compounds read low 0.969 | locus YOR144C, strain elg1, active compounds read low 0.984 | locus YOR184W, strain ser1, active compounds read low 0.98 | locus YOR231W, strain MKK1, active compounds read low 1.01 | locus YOR265W, strain rbl2, active compounds read low 0.995 | locus YOR270C, strain vph1, active compounds read low 0.988 | locus YOR290C, strain snf2, active compounds read low 0.979 | locus YOR316C, strain cot1, active compounds read low 0.968 | locus YPL051W, strain arl3, active compounds read low 0.971 | locus YPL078C, strain atp4, active compounds read low 0.973 | locus YPL106C, strain sse1, active compounds read low 0.959 | locus YPL240C, strain hsp82, active compounds read low 0.985 | [4] 0.967 | locus YPL256C, strain CLN2, active compounds read low 0.984 | locus YPR119W, strain clb2, active compounds read low 0.975 | locus YPR141C, strain kar3, active compounds read low 0.979 | locus YPR163C, strain tif3, active compounds read low 0.974 | locus YPR167C, strain met16, active compounds read low 0.995 | strain wtn01, active compounds read low 1

CCOC(=O)C1=CC2(CC)CCCN3CCc4c(n1c1ccccc41)C32 (stereo unspecified)
inactive: locus YAL040C, strain CLN3, active compounds read low 1 | locus YCL061C, strain MRC1 (second series), active compounds read low 1 | locus YDR150W, strain NUM1, active compounds read low 1 | locus YDR363W, strain ESC2, active compounds read low 1 | locus YER002W, strain NOP16, active compounds read low 1.02 | [1] 0.999 | locus YGR229C, strain SMI1, active compounds read low 1.01 | locus YJR075W, strain HOC1, active compounds read low 0.984 | [2] 1.01 | [3] 0.989 | locus YNL175C, strain NOP13, active compounds read low 1.03 | locus YNL197C, strain WHI3, active compounds read low 1.03 | locus YNL224C, strain SQS1, active compounds read low 1.01 | locus YNL322C, strain KRE1, active compounds read low 0.983 | locus YOR083W, strain WHI5 (second series), active compounds read low 1.01 | locus YPL055C, strain LGE1, active compounds read low 1.02 | [4] 0.997
